According to PubChem BioAssay (NCI):
Where “and” joins values, the source holds several entries; their conditions need not be identical. Equal entries are not always repeated. About 79,000 compounds went through this panel and 15% of them were active in at least one assay; those are over-represented in the sample as a whole. Unmarked numbers belong to inactive results. Calls of active or inactive are those of the source. No stated cut-off is given here; in the data, active means growth inhibition above about 70%; inactive means the rest.

Assays:
[1] = NCI Yeast Anticancer Drug Screen. Data for the rad50 strain (AID 155);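 further: 0% = growth of vehicle-only cultures of the same strain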; details: S. cerevisiae rad50 strain growth inhibition; at 50.0 µM; active compounds read high
Procedure, shortened: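 Relative growth inhibition (compound vs vehicle) was measured in yeast with a defined repair-gene alteration.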

[2] = NCI Yeast Anticancer Drug Screen. Data for the mec2-1 strain (AID 157); details: S. cerevisiae mec2-1 strain, at 50.0 µM, active compounds read high
Procedure, shortened: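 Each compound was tested on mec2-1 yeast, a strain altered in DNA damage repair or cell cycle control. Growth inhibition is reported relative to vehicle.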

[3] = NCI Yeast Anticancer Drug Screen. Data for the sgs1 mgt1 strain (AID 161);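 further: 0% = growth of cultures given vehicle only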; details: S. cerevisiae sgs1 mgt1 strain, at 50.0 µM, active compounds read high
Procedure, shortened: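 Read-out: growth inhibition vs vehicle controls. Cells: mutant yeast strain deficient in DNA damage repair.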

[4] = NCI Yeast Anticancer Drug Screen. Data for the cln2 rad14 strain (AID 165);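 further: 0% = growth equal to vehicle treated cultures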; details: S. cerevisiae cln2 rad14 strain, at 50.0 µM, active compounds read high
Procedure, shortened: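 Test compounds were added to cln2 rad14 yeast cultures; inhibition of growth was then determined by comparison with vehicle treatment.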

[5] = NCI Yeast Anticancer Drug Screen. Data for the bub3 strain (AID 167); details: S. cerevisiae bub3 mutant strain, at 50.0 µM, active compounds read high
Procedure, shortened: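 Screening used yeast with an engineered genetic alteration affecting cell cycle control. Compound-exposed cultures were compared with vehicle cultures, and reduced growth was taken as inhibition.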

[6] = NCI Yeast Anticancer Drug Screen. Data for the mlh1 rad18 strain (AID 175); details: S. cerevisiae mlh1 rad18 strain growth inhibition; at 50.0 µM; active compounds read high
Procedure, shortened: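 Inhibition values reflect reduced growth of mutant yeast versus vehicle-treated controls following compound exposure; the mutations affect DNA damage repair.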

Compound | growth inhibition [1] | growth inhibition [2] | growth inhibition [3] | growth inhibition [4] | growth inhibition [5] | growth inhibition [6]
[C-]#[O+].[C-]#[O+].[C-]#[O+].[C-]#[O+].[W].c1ccc([PH+](CC[PH+](c2ccccc2)c2ccccc2)c2ccccc2)cc1 | -2.9% | 5.2% | -10.4% | -8% | -7.5% | 8.95%
NC(=O)c1ccc(NN=O)nc1 | -10.4% | 0.9% | 1.1% | -9.85% | -2.85% | -2.5%
O=C1C(C(Nc2ccccc2)c2ccccc2)=C([O-])c2ccccc21.O=C1C(C(Nc2ccccc2)c2ccccc2)=C([O-])c2ccccc21.[Cu+2] (centres undefined) | -12% | -1.5% | -10.2% | 10.5% | 4.75% | -0.65%
CC(=O)Oc1ccc([As](=O)(O)O)cc1 | 5.55% | -7.75% | 3.75% | -11.8% | 10.4% | 1.05%
CC(=O)c1ccc(-c2ccccc2)cc1 | -5.3% | 2.6% | 8.45% | 11.9% | 3.6% | 18.1%
C[N+]1(CC2CC2)C2CC(OC(=O)C(CO)c3ccccc3)CC1C1OC12 (centres undefined) | 11.1% | 23.9% | 10.7% | 9.55% | -0.6% | -33.5%
Cc1cc(Cl)ccc1OCCCC(=O)O | 28.4% | 16.2% | 41.5% | 21% | 47.1% | 15.4%
O=C1NC(=O)C(CC(C(=O)C(=O)Nc2ccccc2Cl)C(=O)c2ccc3ccccc3c2)C(=O)N1 (centres undefined) | -27.7% | 7.8% | -6.3% | -32.8% | 2.4% | -3.45%
CCOC(=O)Oc1c(Cl)cc(S(=O)(=O)F)cc1Cl | 99.6% (active) | 99.8% (active) | 99.6% (active) | 99.5% (active) | 99.7% (active) | 99.5% (active)
COc1ccc(C[C@@H]2NC[C@@H](O)[C@@H]2OC(C)=O)cc1 | 91.3% (active) | 93.2% (active) | 93.2% (active) | 91.8% (active) | 92.2% (active) | 91.3% (active)
Cc1cc(OCC2=NCCN2)c(C)c(C)c1Cl | 44.3% | 26.9% | 36.1% | 51% | 9.2% | 79.3% (active)
CCOS(=O)OCC | 19% | 0.35% | -26.1% | 17.9% | 17.6% | 9.2%
CC(NC(=O)C(c1ccccc1)c1ccccc1)C(=O)O (centres undefined) | 2.35% | 12.6% | -1.5% | -17.2% | 1.4% | 14.9%
Cn1c(O)c(C(=O)NC2CCCCC2)c(=O)n(C)c1=S | -6.1% | 12.2% | 18.9% | 27.6% | 8.5% | 13.1%
O=[N+]([O-])c1cccc(/C=C/C=C/c2ccc(Cl)c(S(=O)(=O)F)c2)c1 | 7.95% | 14.4% | -39.5% | 6.5% | 9.05% | -7.1%
C1CC[N-]CC1.CC(=N\O)/C(C)=N/O.CC(=N\O)/C(C)=N/O.[CH2-]c1ccccc1.[Co+2] | -3.75% | -0.9% | -13.4% | -36% | 16.4% | -4.5%
COc1cccc(C=O)c1OC | 15.8% and 43.1% | 2.2% and 24.1% | 4.2% and 20.9% | 27.1% and -7.95% | 3.5% and 12.7% | 47% and 37.1%
CCOP1(=S)NNP(=S)(OCC)NN1 (centres undefined) | -2.75% | -11.5% | -3.75% | 18.4% | 10.2% | 8.85%
CN1CCN(Cc2ccccc2)C(C#N)C1 (centres undefined) | -2.6% | -8.75% | -0.35% | -25.9% | -17.4% | -11.7%
CC(C)CCC1(CC[N+](C)(C)C)C(=O)NC(=O)NC1=O | 5.95% | -9.85% | 6.15% | -29.2% | 10.7% | -7.05%

Compound | growth inhibition [1] | growth inhibition [2] | growth inhibition [3] | growth inhibition [4] | growth inhibition [5] | growth inhibition [6]
CC(O)C[As](=O)(O)c1ccccc1Cl (centres undefined) | 2.85% | 25.5% | -17.3% | -2.55% | 14.4% | -16.6%
O=NN(O)c1ccccc1.O=NN(O)c1ccccc1.[Mn+2] | 4.85% | 0.15% | 13.1% | -46.5% | -4.3% | 3.85%
O=Cc1ccccc1O | 28.8% | -2.25% | 12.4% | -10.4% | -6.05% | 5.6%
CC1(C)N=C(N)N=C(N)N1c1ccc(CCCCc2ccc(S(=O)(=O)F)c(Cl)c2)c(Cl)c1 | 99.2% (active) | 99.5% (active) | 99.4% (active) | 99.2% (active) | 99.3% (active) | 99.3% (active)
CC(C)(C)NC(=O)CCl | -9.6% | -1.35% | -6.1% | -10.2% | 7.45% | -7.85%
NC(=S)Nc1ccccc1 | 9.75% | -18% | -24.4% | -11.1% | 8.65% | 5.6%
O=C(Nc1cccs1)c1c(O)[nH]c(=S)[nH]c1=O | -1.35% | 20.9% | 25.1% | 16.8% | 7.05% | 4.5%
CN(N=O)C1=NC2(CCCCC2)P(=O)(NNc2ncccn2)O1 (centres undefined) | 0.9% | -17.9% | -15.2% | 9.85% | 11.2% | 13.1%
O=P(CCl)(Oc1ccc(Cl)cc1)Oc1ccc(Cl)cc1 | 20.6% | 16.1% | 6% | -19.4% | 7.5% | -10.2%
CCCCC(CC)C(=O)O.[Sn] (centres undefined) | -20.5% | -9.1% | -10.3% | -10.4% | -20.9% | -15.8%
N[C@H](Cc1ccc2oc3cc(=O)c4ccccc4c-3nc2c1)C(=O)O | 20.8% | 33.4% | 24.7% | 15.1% | 35.5% | 39.2%
CCC[CH2][Sn]([Br])([CH2]CCC)[CH2]CCC | 91.2% (active) | 97.8% (active) | 95.8% (active) | 96% (active) | 89.4% (active) | 97.3% (active)
COC1CC(OC2OC(CO)C(O)C(O)C2O)/C(=C\C#N)C(O)C1OC (centres undefined) | 1.95% | -3.05% | 1.8% | 9.25% | 2.35% | -58.2%
OC(Br)C1C(c2ccccc2)N1C1CCCCC1 (centres undefined) | -2% | 18.4% | -3.35% | -11.2% | 0.15% | 7.4%
Cc1c2ccccc2c(CNCCSCCCl)c2ccc3ccccc3c12 | 97.2% (active) | 98.5% (active) | 98.4% (active) | 98.3% (active) | 97.5% (active) | 98.8% (active)
O=C(CN1CC1)NCCCCCCCNC(=O)CN1CC1 | -13.4% | 3.5% | 1.6% | 8.15% | -4.15% | 25.4%
CCOP(=O)(OCC)/C(=C/c1cccs1)CC(C)=O | 7.8% | -57.6% | -27.9% | 14.6% | -25.9% | -76%
CCOP(=O)(OCC)Oc1cc(C)c(Cl)c(C)c1 | 10.2% | -16.7% | 4.15% | 18.4% | 16.9% | -8.35%
CCCOCC(O)C[As](=O)(O)c1cccc(Cl)c1 (centres undefined) | 2.35% | 3.55% | 0.3% | -4.4% | 10.2% | -5.55%
